Screens deposited in PubChem by Sanford-Burnham Center for Chemical Genomics.
CYP2C19 inhib – blockers of cytochrome P450 2C19 activity – biochemical, luminescence, ADME assay, primary screen; P33261; CYP2C19 Supersomes, luciferin-H EGE luminescence, 30 min; inhibition, % at 5 µM; actives 21% (n = 96,000); AID 778, 2007;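 active = CYP2C19 inhibition above a set limit at 5 µM in the primary screen, cut at about 50% in these data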
CYP2C9 activ – human CYP2C9 activators, primary screen, biochemical, luminescence. recombinant CYP2C9, luciferin-H conversion; active compounds read high; factor 1 = untreated enzyme, 0 = blocked. AID 1024, 2008. actives 1.4% (n = 96,000). Cytochrome P450 2C9 (Homo sapiens), P11712. activation factor at 5 µM;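 active = activation factor of 2 or more for CYP2C9 at a 5 µM dose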
Target sequence (P11712 whole entry, looked up): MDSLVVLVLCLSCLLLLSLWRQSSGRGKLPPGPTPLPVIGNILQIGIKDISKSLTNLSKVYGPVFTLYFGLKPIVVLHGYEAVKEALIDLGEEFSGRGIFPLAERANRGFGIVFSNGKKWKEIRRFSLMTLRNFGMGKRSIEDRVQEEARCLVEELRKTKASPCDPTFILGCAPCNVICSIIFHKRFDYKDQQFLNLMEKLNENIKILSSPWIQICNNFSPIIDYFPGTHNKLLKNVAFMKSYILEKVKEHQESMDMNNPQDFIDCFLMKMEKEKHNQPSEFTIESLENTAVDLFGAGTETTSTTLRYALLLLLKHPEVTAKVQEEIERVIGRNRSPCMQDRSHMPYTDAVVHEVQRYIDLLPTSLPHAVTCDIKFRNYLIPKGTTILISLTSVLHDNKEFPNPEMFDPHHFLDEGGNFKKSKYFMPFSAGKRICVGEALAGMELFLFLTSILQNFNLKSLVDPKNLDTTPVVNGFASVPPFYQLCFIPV
CYP2C9 inh – blockers of cytochrome P450 2C9 activity – biochemical, luminescence, ADME assay, primary screen | P11712 | CYP2C9 Supersomes, luciferin-H conversion | inhibition, % at 5 µM | actives 20% (n = 96,000) | AID 777, 2007;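 active = blocking of liver enzyme CYP2C9 beyond about 50% at 5 µM, limit read from the data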
PLAP activator – PLAP enzyme activators, biochemical, luminescence, HTS | Alkaline phosphatase, placental type (Homo sapiens), P05187 | purified PLAP enzyme, luminescent substrate read-out; active compounds read high | activation fold at 20 µM | actives 1.2% (n = 96,000) | AID 696, 2007; in the data active = activation fold above about 2
CYP2C19 activ – human CYP2C19 activators, primary screen, biochemical, luminescence | recombinant CYP2C19, luciferin-H EGE luminescence; active compounds read high; 0 = fully inhibited enzyme, 1 = untreated enzyme | activation factor at 5 µM | 96,000 tested, under 10 active;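 active = activation factor of at least 2 at 5 µM in the primary screen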
Large screens that a line does not name were inactive. The list is not random: actives were taken first. Their share in the collection is about 31%.

Cn1c(C(O)c2ccc3c(c2)OCO3)nc2ccccc21 (stereo not drawn)	CYP2C19 inhib 97, CYP2C9 inh 62
O=C(Cc1ccc(-n2c(=O)[nH]c3ccccc3c2=O)cc1)N1CCN(c2ccccc2)CC1	none
CCC(C)(C)NC(=O)Cc1ccccc1OC	none
CCCCOCCCNC(=O)c1cccs1	none
O=C(CN1C(=O)C2C3C=CC(C3)C2C1=O)N1CC=C(c2ccccc2)CC1 (stereo not drawn)	none
CCC(C)Sc1nc(O)c(Cc2ccccc2)c(=O)[nH]1 (stereo not drawn)	none
Cc1ccc(/C=C(/C#N)C(=O)NC(=O)Oc2ccccc2)cc1	none
CCOC(=O)Oc1ccc2oc(C)c(C(=O)OCCOC)c2c1	none
CCOc1cc(CNn2cnnc2)ccc1OCC(=O)NC1CCCCC1	CYP2C9 inh 65.3
CC(C)C(=O)c1cn(CC(=O)NCC2CCCO2)c2ccccc12 (stereo not drawn)	none
CCCCCC(=O)NC(=S)Nc1ccc(N2CCCCC2)c(Cl)c1	none
O=C(CCCn1c(=O)c2sccc2n(CC(=O)OCc2ccccc2)c1=O)NCc1ccco1	CYP2C19 inhib 51
CSC1=Nc2sc3c(c2C2=NCCN12)CCCC3	none
O=c1oc(-c2cccs2)nc2c1cnn2-c1ccccc1	none
COc1ccccc1OCCOCCn1cnc2ccccc2c1=O	CYP2C19 inhib 67
CCOC(=O)c1ccc(C(=O)OCC)nc1	none
COc1cccc(N(CC(=O)N2CCN(C)CC2)S(=O)(=O)c2ccccc2)c1	none
Nc1nncn1C(=O)CCCOc1ccc(Cl)cc1Cl	CYP2C19 inhib 65
O=C(CSc1nc2cccnc2n1Cc1ccccc1)NCc1ccco1	CYP2C19 inhib 58
O=C(NCCO)c1ccc2[nH]c3c(c2c1)CCCC3	CYP2C19 inhib 82.7
O=S(=O)(c1ccc(F)cc1)N(CCO)CC(O)Cn1c2ccccc2c2ccccc21 (stereo not drawn)	CYP2C19 inhib 97, CYP2C9 inh 57
COc1ccc(CCNC(=O)CCNS(=O)(=O)c2ccc3c(c2)CCN3C(C)=O)cc1OC	CYP2C9 inh 61.1
O=c1c2ccccc2nnn1CSc1nnc(-c2ccco2)o1	none
CCCCNC(=O)CCNS(=O)(=O)c1ccc(C)cc1	CYP2C9 activ 2.6
COc1ccccc1N1CCN(C(=O)c2cc3sccc3n2C)CC1	CYP2C19 inhib 66
COc1ccc(OCCSc2ncn[nH]2)cc1	none
O=C(CCCCCNc1nc(=S)[nH]c2ccccc12)N1CCN(c2ccccn2)CC1	CYP2C19 inhib 57, CYP2C9 inh 62
Fc1ccc(-c2nnc(NC3=NCCCCC3)o2)cc1	CYP2C19 inhib 56
O=C(Nc1ccc2c(c1)OCO2)c1ccc2nc[nH]c2c1	CYP2C19 inhib 80.4, CYP2C9 inh 56.5, PLAP activator 2
N#CCC(=O)Nc1ncn(Cc2ccccc2Cl)n1	none
CCC(C)N=CC1=C(O)CC(c2ccccc2)CC1=O (stereo not drawn)	CYP2C19 inhib 52
Cc1nc2ccc(N3C(=O)CCC3=O)cc2[nH]1	none
COc1c(S(=O)(=O)N2CCN(c3ccc(F)cc3)CC2)ccc(Cl)c1Cl	CYP2C19 inhib 61
Cc1ccc(SCc2noc(C(=O)NCC3CCCO3)c2C(=O)O)cc1C (stereo not drawn)	none
Cc1cc(C)c(OCC(=O)Nc2cccc(O)c2)cc1C	CYP2C19 inhib 75
O=C(O)c1ccccc1C(=O)NCc1ccccc1	none
CC(=O)Nc1cccc(OCC(=O)NC(C)C(C)C)c1 (stereo not drawn)	none
